# Screens from PubChem.
# KKLEB tox – counter-screen for CF NF-kB inhibitors: cytotoxicity; KKLEB CF airway cells viability, ATPlite luminescence, overnight; stronger effect = lower value; cells stimulated with P. aeruginosa culture filtrate; activity change (cytotoxicity), % at 5 µM; 360,000 compounds, 0.36% hits; AID 602141;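 active = corrected activity change at or below -50% at 5 µM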
# CF NFkB inh – blocks PAF-induced NF-kB reporter in cystic fibrosis cells. inhibition, % at 5 µM. KKLEB NF-kB-GFP reporter, GFP fluorescence overnight. 360,000 compounds, 0.86% hits;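 active = at least 50% inhibition at 5 µM, scaled per plate between neutral and stimulator controls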;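 also: PAF is a Pseudomonas aeruginosa culture filtrate used as stimulus; plate controls were PAF-stimulated DMSO wells for no effect and unstimulated DMSO wells for full effect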
# TROY signal inh – inhibitors of TROY-dependent NF-kB signaling; 360,000 compounds, 0.98% hits; AID 1347056; Q293 LMP1-TROYcd NF-kB luciferase reporter, 4 h; inhibition, % at 10 µM;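 active = compounds whose plate-normalised and pattern-corrected inhibition of the luciferase reporter signal at the single screening dose is 50% or more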
# HIF-2a block – blocks HIF-2a reporter activity. 786-0 RCC cells HIF-2a reporter, luciferase luminescence, overnight. inhibition, % at 18.8 µM. 360,000 compounds, 0.72% hits. AID 624352;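 active = inhibition of the luminescence signal of 40% or more relative to plate controls, in a single-dose primary screen at 18.75 µM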
# TWEAK Fn14 block – inhibitors of TWEAK-Fn14 interaction signaling. TWEAK-stimulated Fn14 reporter cells, luciferase luminescence, 8 h. inhibition, % at 10 µM. 360,000 compounds, 2% hits; in the data active = inhibition above about 50%
# Peg3 prom inh – reduces Peg3 promoter-driven luciferase expression in HeLa; HeLa PEG-Prom luciferase reporter, luminescence, overnight; inhibition, % at 20 µM; 360,000 compounds, 1.7% hits;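 active = inhibition of at least 50% at 20 µM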
# Active calls of the source: *; . = no result shown. Sampled rows, rich in hits. Any-hit rate of the full collection: about 4%.
SMILES,KKLEB tox,CF NFkB inh,TROY signal inh,HIF-2a block,TWEAK Fn14 block,Peg3 prom inh
Nc1ccc(C(=O)Nc2nc3ccccc3s2)cc1,2,-43,-13,-172,62*,-274
O=C(OC1C2C=CC1C1C(=O)NC21)c1ccccc1 (configuration not stated),0,12,-12,7,6,3
Cc1cc(C(=O)COC(=O)c2cccc(S(=O)(=O)N(C)C)c2)c(C)n1CC1CCCO1 (configuration not stated),-9,3,6,-164,-14,-301
COc1ccc(/C=N/NC(=S)Nc2ccccc2[N+](=O)[O-])cc1O,-10,4,86*,-60,93*,-28
CCN(CC(=O)NCc1ccncc1)S(=O)(=O)c1ccccc1,9,-14,-5,17,37,-4
CCOC(=O)c1ccc(-c2c(-c3ccccc3OC)sc3ccc(OC)cc23)cc1F,0,-10,53*,-22,-9,5
COc1cc(C(=O)O/N=C(\N)c2ccccn2)cc(OC)c1OC,6,-25,-29,-40,-30,-25
CC(=O)C1=C(c2ccc(Br)cc2)C(=O)c2ccccc2C1=O,-12,81*,57*,30,103*,96*
CCOC(=O)C1=C(c2ccccc2)NC(SCC(=O)Nc2cccc(C)c2)=C(C#N)C1c1ccco1 (configuration not stated),-3,15,16,13,39,70*
COc1cc(/C=C/C(=O)OCC(=O)N2c3ccccc3NC(=O)C2(C)C)cc(OC)c1OC,-19,15,28,-13,40,65*
COc1ccccc1N1CCN(CCS(=O)(=O)c2cc(Cl)ccc2Cl)CC1,2,-15,1,-3,17,6
CCOC(=O)N1CCc2c(sc(NC(=O)CN3CCN(C)CC3)c2C(=O)Nc2ccccc2)C1,-9,-16,10,7,-19,0
COc1ccc(/C=C2\SC(=S)N(CCC(=O)N3CCCCC3CCO)C2=O)cc1 (configuration not stated),5,6,11,58*,43,-4
COc1cccc(CNCCc2c[nH]c3ccccc23)c1OCc1ccc(F)cc1,-6,0,12,9,23,105*
Cc1c(CN2CCC(CO)(Cc3cccc(C(F)(F)F)c3)CC2)c2ccccc2n1C,-19,32,19,4,8,112*
COCc1cccc(-c2csc(C(C)(O)c3ccc(OC)cc3)n2)c1 (configuration not stated),-15,8,6,-8,-9,-14
Cc1ccc2c(c1)COc1c3ccc(C(=O)N[C@@H](CO)C(C)C)cc3nn1-2,3,0,-79,-235,-2,-285
CN(C)Cc1c(O)ccc2cc(-c3nc4ccccc4n3C)c(=O)oc12,-2,20,21,21,56*,10
Cc1cccc(-n2ncc3c(NNC(=O)c4ccco4)ncnc32)c1,5,-1,-22,-43,-7,-17
Cc1nc2nc(-c3ccc(F)cc3)cn2nc1C,7,-14,-36,-56,15,-88
Fc1ccc(CN2CCN(c3ncccn3)CC2)c(F)c1,6,5,0,0,7,-6
O=C(NCc1ccccc1)c1c[nH]c2ccc(S(=O)(=O)Nc3ccc4c(c3)OCCO4)cc2c1=O,-30,3,.,19,3,25
O=[N+]([O-])c1cccc(N=Nc2ccc(O)cc2O)c1,-41,66*,-15,-154,59*,-59
CCC1CSC(Nc2ccc(C(=O)/C=C/c3ccc(Oc4ccccc4)cc3)cc2)=N1 (configuration not stated),1,-16,-36,-25,14,-118
Cc1nc(-c2ccc(C(=O)Nc3ccccc3F)cc2)cs1,-15,-32,66*,16,90*,35
O=C(CNC(=O)c1cccc(Br)c1)N/N=C/c1cc(Br)cc(Br)c1O,1,16,-5,15,7,54*
COc1c(Cl)cnn(-c2ccc(C)cc2)c1=O,2,-15,-9,-26,8,-19
O=C(OCc1cccc(F)c1)c1ccc2c(=O)n3c(nc2c1)CCC3,-18,22,-32,-60,-21,-59
Nc1ccc(C(=O)OCC(=O)N2CCc3ccccc3C2)cc1[N+](=O)[O-],-6,6,-63,-55,-30,-95
